Assay results taken from PubChem BioAssay AID504582 (Broad Institute, 2011).
Values joined by “and” are separate entries in the source; they are usually repeats but may differ in a detail not shown here. Identical values can stand only once. In all, about 340,000 compounds went through this assay and about 2,300 (0.68%) were called active. Rule as the data show it: active = growth rescue above about 28% (passing the limit was not always enough); inconclusive = no clear call, values can overlap the other calls. For the sample, actives were picked, then their nearest neighbours and some compounds at random.

Experiment: rescue of yeast from PfHsp40 toxicity, primary screen, S. cerevisiae, ATP luminescence (AID 504582);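 also: yeast W303a lacking pdr1 and pdr3 grown in galactose medium; growth measured after three days at 30 °C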
Conditions: S. cerevisiae expressing PfHsp40, growth rescue, at 12.5 µM, active compounds read high

| Structure (SMILES) | growth rescue |
| --- | --- |
| O=C(Nc1ccc2ccccc2c1[N+](=O)[O-])c1ccccc1 | 0.461% (inactive) |
| CSc1nccc(NC(=O)c2ccc(C(C)(C)C)cc2)n1 | 733% (active) |
| O=C(O)c1cc2ccccc2c(=O)s1 | -1.29% (inactive) |
| COc1ccc(CNC(=O)C2CCN(C(=O)c3ccco3)CC2)cc1 | 0.344% (inactive) |
| COc1ccc(C(=O)NC(=S)NNC(=O)CCc2ccccc2)cc1 | 277% (active) |
| COc1ccc(C(=O)Nc2sc(C)c(C)c2CN2CCOCC2)cc1 | 0.992% (inactive) |
| COc1ccc(N2CCN(C(=O)CCNC(=O)c3ccc(Br)cc3)CC2)cc1 | 156% (active) |
| O=S(=O)(NC1CC1)c1ccc(Cl)cc1 | -0.92% (inactive) |
| CCOc1ccc(NS(=O)(=O)c2ccc(C)c(C(N)=O)c2)cc1 | -1.27% (inactive) |
| Cc1ccccc1-c1n[nH]c(=S)n1/N=C/c1ccc(-c2ccccc2Br)o1 | 0.454% (inactive) |
| Nc1cc(N)nc(SCC(=O)Nc2cccc(S(=O)(=O)N3CCCCC3)c2)n1 | 0.009% (inactive) |
| CCOc1ccc(C(CC(=O)O)NC(=O)Cc2ccccc2)cc1OC (configuration not stated) | -0.249% (inactive) |
| Cc1cc(NC(=O)CN2CCCC(C)C2)n(-c2nc3ccccc3s2)n1 (configuration not stated) | -1.25% (inactive) |
| COc1ccc(NC(=O)/C(Cl)=C(/Cl)S(=O)Cc2ccc(C)cc2)cn1 (configuration not stated) | 278% (active) |
| COc1cccc(NC(=S)N(Cc2ccc(C)cc2)Cc2ccccn2)c1 | 1.55% (inactive) |
| O=C(Nc1ccc2ccccc2c1)/C(=C/c1cccc(Br)c1)NC(=O)c1ccco1 | 1.72% (inactive) |
| CCOc1ccc(-c2ccc(SCC(=O)N3CCOCC3)nn2)cc1 | -0.865% (inactive) |
| COC(=O)C1=C(NC(=O)C(C)(C)C)CCS1 | -1.07% (inactive) |
| Oc1c(CN2CCCC2)cc(COCc2ccccc2)c2cccnc12 | 281% (active) |
| O=C(COC(=O)c1ccc([N+](=O)[O-])o1)NC12CC3CC(CC(C3)C1)C2 | 364% (active) |
| Cc1cccc(C)c1NC(=O)CCCSc1nnc(-c2ccco2)n1-c1ccccc1 | 0.934% (inactive) |
| O=C(/C=C/c1ccccc1)Oc1coc(CSc2ncccn2)cc1=O | 1.58% (inactive) |
| Cn1c(C(=O)N2CCCC(C(=O)NCc3ccccc3)C2)cc2sccc21 (configuration not stated) | 0.412% (inactive) |

| Structure (SMILES) | growth rescue |
| --- | --- |
| CCOC(=O)c1ccccc1NC(=O)COC(=O)CCC(=O)N1CCOCC1 | -0.942% (inactive) |
| Cn1cccc1/C=N/NC(=O)c1ccc(OC(F)(F)C(F)F)cc1 | -1.34% (inactive) |
| Nc1[nH]c(=S)nc2nc(-c3ccccc3)c(-c3ccccc3)nc12 | 38.7% (active) |
| COc1ccc(N)c(C)c1 | -0.552% (inactive) |
| CCOC(=O)Cc1csc(SCC(=O)Nc2ccc(C)cc2F)n1 | 0.85% (inactive) |
| CCCCOC(=O)c1ccc(N2C(=O)CC(N3CCN(C/C=C/c4ccccc4)CC3)C2=O)cc1 (configuration not stated) | 0.282% (inactive) |
| S=C(Nc1ccc(Br)cc1)NC1CCN(Cc2ccccc2)CC1 | 1.33% (inactive) |
| O=S(=O)(NC1CCCCC1N1CCCCC1)c1ccc(Cl)cc1 (configuration not stated) | 1.55% (inactive) |
| COC(=O)[C@@H]1C[C@@]2(O)[C@H](O)[C@H](O)[C@H](O)C[C@H]2N1Cc1ccc(C(C)(C)C)cc1 | 29% (active) |
| Cc1ccc(SC(=O)COc2ccc(C)c(C)c2)cc1 | -0.169% (inactive) |
| COC(=O)C1=NNC2(c3ccc(C)cc3)C(=O)N(c3cccc(C)c3C)C(=O)C12 (configuration not stated) | -0.596% (inactive) |
| CCCCCCCCCCCCn1ccc(=N)cc1 | 174% (active) |
| C=CCc1ccc(OCC(O)CN2CCN(Cc3ccccc3)CC2)c(OC)c1 (configuration not stated) | -0.721% (inactive) |
| COc1cccc(C2c3[nH]c4ccccc4c3CCN2Cc2cccc(C)n2)c1 (configuration not stated) | 1.72% (inactive) |
| CSCCC(NC(=O)COc1ccccc1)C(=O)N1CCN(c2cccc(C(F)(F)F)c2)CC1 (configuration not stated) | 197% (active) |
| O=C1NC2(CCCCCC2)C(=O)N1CCS(=O)(=O)Oc1ccccc1 | 0.283% (inactive) |
| O=C(NCCCN1CCOCC1)c1cc(-c2ccc(Cl)cc2)on1 | 0.597% (inactive) |
| COc1cc(NC(=O)COc2ccccc2Cl)ccc1NC(=O)C(C)C | 1.17% (inactive) |
| Cc1ccccc1Nc1nnc(SCC(=O)c2cc3ccccc3o2)s1 | 0.609% (inactive) |
| NC(=O)NC(=O)CSc1nc2cc([N+](=O)[O-])ccc2n1-c1cccc(C(F)(F)F)c1 | 0.555% (inactive) |
| Cc1nn(Cc2ccc(Cl)cc2)c(Cl)c1/C=N/NC(=O)CNc1ccccc1F | -0.219% (inactive) |
| O=C1CN(C(=O)c2cc(F)cc(F)c2)c2ccccc2N1 | -0.198% (inactive) |
| COc1ccccc1C(=O)NCC(=O)OCC(=O)Nc1nnc(-c2ccccc2)o1 | -1.88% (inactive) |

| Structure (SMILES) | growth rescue |
| --- | --- |
| COc1ccccc1C1CCN(C(=S)Nc2ccc(Br)cc2)CC1 | 41.2% (active) |
| O=c1ccc2cc(S(=O)(=O)NCCCc3ccccc3)ccc2[nH]1 | 30.5% (active) |
| COc1ccc(N2CCN(C(=O)CNC(=O)c3ccc(Br)o3)CC2)cc1 | 0.176% (inactive) |
| CC(=O)c1cccc(-c2ccc(CN3C(CC(C)C)C(=O)N(Cc4cn(CC5CCCCC5)nn4)CCS3(=O)=O)cc2)c1 (configuration not stated) | 0.3% (inactive) |
| CN(C)CC(O)COc1ccc(C(C)(C)c2ccc(OCC(O)CN(C)C)cc2)cc1 (configuration not stated) | 26.9% (active) |
| O=S(=O)(NCCc1ccccc1)c1ccccc1 | -1.03% (inactive) |
| CCOc1cc(/C=C(/C#N)c2ccc(Cl)cc2)cc(Cl)c1OCC(=O)O | -0.745% (inactive) |
| O=C(NNc1cc(Cl)ccc1Cl)c1cccnc1Cl | 0.035% (inactive) |
| CCC(=O)N1CCN(c2ccccc2NC(=O)COc2cccc(C)c2C)CC1 | 2.68% (inactive) |
| C#CCOCCOCCOCCNc1nc(N2CCN(C(=O)[C@H](CCCN=C(N)N)n3cc(C(N)[C@@H](C)CC)nn3)CC2)nc(N2CCN(C(=O)[C@H](CO)n3cc([C@@H](N)C(C)C)nn3)CC2)n1 (some centres not stated) | -0.354% (inactive) |
| COc1ccccc1NC(=S)N1CCN(C(c2ccccc2)c2ccccc2)CC1 | -0.67% (inactive) |
| COc1ccccc1C(=O)Nc1ccc(OCc2nnc3c4ccccc4c(C)nn23)cc1 | 1.5% (inactive) |
| CC1(C)C2CCC1(C)C(OC(=O)c1ccc(O)cc1)C2 (configuration not stated) | 518% (active) |
| COc1ccc(NC(=O)C/C(C)=N/NC(=O)c2cnccn2)cc1Cl | -1.24% (inactive) |
| Cc1cccc(NC(=O)c2cccc(C(=O)Nc3cccc(C)c3C)n2)c1C | -0.654% (inactive) |
| CC(=NCc1ccc2c(c1)OCO2)C1=C(O)c2ccccc2C1=O | 47.2% (active) |
| O=C(CN1C(=O)C2C3C=CC(C3)C2C1=O)Nc1nc(-c2ccccn2)cs1 (configuration not stated) | -0.446% (inactive) |
| COc1ccc2c(c1)C=CC1(O2)N(CCO)c2ccccc2C1(C)C (configuration not stated) | -0.159% (inactive) |
| Cc1c(NC(=O)C(C)Oc2cccc(Cl)c2)c(=O)n(-c2ccccc2)n1C (configuration not stated) | 0.003% (inactive) |
| COc1ccc2c(c1)CCc1c(C(=O)N3CCc4ccccc4C3)noc1-2 | 182% (active) |
| CCC(=O)Nc1sc(C(=O)Nc2ccccc2)c(C)c1C(=O)OC | 4.36% (inactive) |
| O=[N+]([O-])c1ccc(N2CCN(S(=O)(=O)c3ccccc3)CC2)cc1N1CCc2ccccc2C1 | -0.201% (inactive) |
| CCCc1nnc(NC(=O)CCC(=O)NC2CC2)s1 | 0.339% (inactive) |

| Structure (SMILES) | growth rescue |
| --- | --- |
| CCCCCC(=O)N1CCN(S(=O)(=O)c2ccc3c(c2)OCCCO3)CC1 | 1.79% (inactive) |
| O=c1oc2ccccc2cc1-c1csc(Nc2ccc(O)cc2)n1 | 77.4% (active) |
| Cc1ccc(OCC(=O)NNC(=S)NCc2ccccc2)cc1 | -0.289% (inactive) |
| Cc1onc(-c2ccccc2)c1C(=O)Nc1ccccc1C#N | -0.716% (inactive) and 0.99% (inactive) |
| S=c1[nH]nc(-c2ccco2)n1/N=C/c1ccc(Br)s1 | 152% (active) |
| O=C(NCCCN1CCCC1=O)c1ccc(S(=O)(=O)Nc2ccccc2)cc1 | -0.823% (inactive) |
| O=C(CCc1nc2sc3c(c2c(=O)[nH]1)CCCC3)NCC(=O)Nc1ccccc1Br | -1.97% (inactive) |
| CCOC(=O)c1cnc(Nc2nc3ccccc3o2)nc1CSC(=S)N1CCCCC1 | -0.518% (inactive) |
| CC(C)N(C(=O)CSc1nnc(NC2CC2)s1)c1ccccc1 | 0.892% (inactive) |
| O=C(NN1C(=O)C2CCCCC2C1=O)c1ccco1 (configuration not stated) | -1.05% (inactive) |
| C/C(=N/Nc1nc(-c2ccccc2)c(CC(=O)O)s1)c1ccccc1 | -0.261% (inactive) |
| Cc1c(Cl)c([N+](=O)[O-])nn1Cc1ccc(C(=O)N/N=C\c2cc(Cl)ccc2O)o1 | 29.8% (active) |
| O=C(CSc1n[nH]c(-c2cccnc2)n1)Nc1ccc(Cl)cc1 | -2.05% (inactive) |
| CC(C)Cn1c(SCC(=O)Nc2ccc(Cl)cc2F)nc(O)cc1=O | 1.12% (inactive) |
| COc1cccc(-n2c(=S)sc3c(=O)n(-c4ccccc4C)c(SCC(=O)O)nc32)c1 | -1.96% (inactive) |
| COc1ccc(C(=O)NC(=S)NNC(=O)c2c(-c3ccccc3)noc2C)cc1 | 42.1% (active) |
| CCOC(=O)c1ccc(N2C(=O)CC(N3CC(C)OC(C)C3)C2=O)cc1 (configuration not stated) | -0.556% (inactive) |
| CC(C)C[C@@H](COc1ccccc1)N1CCN(CC(C)C)CCC1=O | 0.09% (inactive) |
| COCCN(C(=O)c1ccccc1F)c1c(N)n(Cc2ccccc2)c(=O)[nH]c1=O | -0.643% (inactive) |
| CC1(C)CN(c2ccc(-c3ccnc4ncnn34)cc2)C1=O | -1.84% (inactive) |
| CCOC(=O)CSc1nnc(CNC(=O)c2cccs2)n1-c1ccccc1 | -0.612% (inactive) |
| COc1ccc(CCNC(=O)COc2ccc3c(c2)OCO3)cc1 | -0.845% (inactive) |
| CC1(C(=O)O)CCC(C(=O)Nc2ccc(Cl)c(Cl)c2)C1(C)C (configuration not stated) | -0.486% (inactive) |
